Values joined by “and” are separate entries in the source; they are usually repeats but may differ in a detail not shown here. Equal entries are not always repeated. Inconclusive results are not listed. Values without a mark were called inactive. Active and inactive are the calls of the source. Unless noted, the call rests on the fitted dose curve; in most records, active means well fitted curve in the direction sought with a large enough effect in the repeat runs; inconclusive means weak or mixed curves; inactive means no such curve, though single readings can be large; an effect the other way counts as inactive or inconclusive.

Experiment [1] is described as follows: qHTS assay to identify small molecule antagonists of the estrogen related receptor (ERR) signaling pathway from Tox21 library - cell viability counter screen (AID 1224834). Further: nearly all actives have a fitted effect of over 30% in size. Further: potency means the concentration at half of the fitted maximal effect. In a few lines:
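Seeded ERR cells were rested 6 h at 37 C/5% CO2 before compounds, positive and negative controls or DMSO were added. Incubation continued for 17.5 h, and viability was then quantified by CellTiter-Fluor fluorescence.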

The target in experiment [2] is Luciferin 4-monooxygenase (Photinus pyralis) (UniProt P08659). Nature of the experiment: qHTS assay to identify small molecule inhibitors of firefly luciferase (AID 1224835). Further: nearly all actives have a fitted effect of over 25% in size. Further: potency means the concentration at half of the fitted maximal effect. In outline: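 Inhibition of purified Photinus luciferase is measured by luminescence. Substrate levels (D-luciferin, ATP) sit at their KM values. Each compound is tested in a concentration series.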
Chain of Luciferin 4-monooxygenase (Photinus pyralis) (P08659 whole entry, looked up): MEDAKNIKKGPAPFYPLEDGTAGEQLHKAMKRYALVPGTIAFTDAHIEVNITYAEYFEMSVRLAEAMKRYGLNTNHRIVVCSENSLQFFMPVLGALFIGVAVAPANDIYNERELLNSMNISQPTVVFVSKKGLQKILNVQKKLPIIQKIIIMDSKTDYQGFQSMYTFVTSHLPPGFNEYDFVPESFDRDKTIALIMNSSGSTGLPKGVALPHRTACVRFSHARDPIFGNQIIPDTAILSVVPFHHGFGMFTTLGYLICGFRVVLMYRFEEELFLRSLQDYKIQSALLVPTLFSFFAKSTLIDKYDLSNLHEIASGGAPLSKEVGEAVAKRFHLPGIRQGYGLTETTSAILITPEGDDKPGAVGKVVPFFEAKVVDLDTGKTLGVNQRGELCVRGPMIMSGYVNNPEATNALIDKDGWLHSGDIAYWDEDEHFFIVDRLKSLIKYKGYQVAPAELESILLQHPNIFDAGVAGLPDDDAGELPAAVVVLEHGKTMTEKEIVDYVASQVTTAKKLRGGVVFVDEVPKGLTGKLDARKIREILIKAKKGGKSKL

A short description of experiment [3]: qHTS assay to identify small molecule agonists of the constitutive androstane receptor (CAR) signaling pathway - cell viability counter screen (AID 1224836). Further: nearly all actives have a fitted effect of over 45% in size. Further: potency means the concentration at half of the fitted maximal effect. In a few lines:
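Multiplexed viability check: HepG2-CYP2B6-hCAR cells, 15-point compound dosing, 0.75 uM PK11195 final, 23 h at 37 C, CellTiter-Fluor fluorescence.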
(In qHTS, concentration-response curves come from the screen itself.)

Experiment [4] is described as follows: qHTS assay to identify small molecule antagonists of the constitutive androstane receptor (CAR) signaling pathway - cell viability counter screen (AID 1224837). Further: nearly all actives have a fitted effect of over 45% in size. Further: potency means the concentration at half of the fitted maximal effect. In a few lines:
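To flag cytotoxic false antagonists, HepG2 hCAR/CYP2B6-2.2kb cells were treated 23 hr with 15-concentration compound series and 50 nM CITCO at 37 C/5% CO2; CellTiter-Fluor fluorescence was the measured end point.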

The nature of experiment [5]: qHTS assay to identify small molecule antagonists of the estrogen related receptor signaling pathway with the pleiotropic PPARgamma coactivator (PGC) from Tox21 10K library - cell viability counter screen (AID 1224840; active means well fitted cell-killing curve with a large enough effect in the repeat runs, not every such curve was filed as active; further: nearly all actives have a fitted effect of over 40% in size; further: potency means the concentration at half of the fitted maximal effect). In outline: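 Seeded PGC/ERR cells (2,000/well, 6 h, 37 C/5% CO2) get compound by pin tool; 17.5 h incubation at 37 C; CellTiter-Fluor added, 30 min, fluorescence measured.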

The target of experiment [6] is Thyrotropin receptor (Homo sapiens) (UniProt P16473). Nature of the experiment: qHTS assay to identify small molecule agonists of the thyroid stimulating hormone receptor (TSHR) signaling pathway (AID 1224843; calls by dose curve; further: nearly all actives have a fitted effect of over 45% in size; further: potency means the concentration at half of the fitted maximal effect). In a few lines:
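A cell-based cAMP HTRF format was run in TSHR-transfected HEK293 cells, 800 per well. Treatment: 30 min, room temperature. Detection: 1 h with labelled cAMP and anti-cAMP cryptate. Concentration-response over 15 points, three replicates.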

For experiment [7], the target named is Nuclear receptor subfamily 1 group I member 3 (Homo sapiens) (UniProt Q14994). Nature of the experiment: qHTS assay to identify small molecule agonists of the constitutive androstane receptor (CAR) signaling pathway (AID 1224839).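 Further: HepG2 cells stably carrying human CAR and a CYP2B6 luciferase reporter; series mostly up to about 92 µM; nearly all actives have a fitted effect of over 15% in size.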 In a few lines: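 Using human hepatoma HepG2 cells engineered with hCAR and a CYP2B6-2.2kb reporter, 15-concentration compound series were incubated 24 h alongside PK11195 at 0.75 uM final, with luminescence quantified afterwards.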
Chain of Nuclear receptor subfamily 1 group I member 3 (Homo sapiens) (Q14994 whole entry, looked up): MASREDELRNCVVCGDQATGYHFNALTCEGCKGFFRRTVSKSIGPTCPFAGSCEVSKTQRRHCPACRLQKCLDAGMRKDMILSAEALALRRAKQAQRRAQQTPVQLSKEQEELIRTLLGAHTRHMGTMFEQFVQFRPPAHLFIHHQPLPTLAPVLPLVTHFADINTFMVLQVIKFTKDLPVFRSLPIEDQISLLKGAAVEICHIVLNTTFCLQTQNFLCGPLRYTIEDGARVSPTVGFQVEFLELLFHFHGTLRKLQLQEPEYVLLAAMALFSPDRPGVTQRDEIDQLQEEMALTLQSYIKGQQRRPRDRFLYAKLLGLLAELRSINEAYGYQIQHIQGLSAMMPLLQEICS

Experiment [8] is described as follows: qHTS assay to identify small molecule antagonists of the estrogen related receptor signaling pathway with the pleiotropic PPARgamma coactivator (PGC) from Tox21 10K library (AID 1224841; call rule not given here; further: actives are mostly falling curves and most rising ones were filed inactive; nearly all actives have a fitted effect of over 50% in size; further: potency means the concentration at half of the fitted maximal effect). In outline: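 Test chemicals dissolved in DMSO were applied to pre-incubated (6 h) PGC/ERR cells at 2,000 cells/well for an 18 h, 37 C treatment; reporter luminescence was then read using One-Glo.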

Experiment [9] is described as follows: qHTS assay to identify small molecule agonists of the estrogen related receptor signaling pathway with the pleiotropic PPARgamma coactivator (PGC) from Tox21 10K library (AID 1224842). Further: nearly all actives have a fitted effect of over 15% in size. In outline: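 Luminescence from One-Glo (30 min, room temperature) measured after PGC/ERR cells had 18 h at 37 C with pinned compound (23 nL in DMSO). Cells had been seeded at 2,000 per well and pre-incubated 6 h.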

Experiment [10] addresses Nuclear receptor subfamily 1 group I member 3 (Homo sapiens) (UniProt Q14994). The experiment is described as follows: qHTS assay to identify small molecule antagonists of the constitutive androstane receptor (CAR) signaling pathway (AID 1224838).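 Further: HepG2 cells stably expressing hCAR with CYP2B6 luciferase reporter stimulated by CITCO; nearly all actives have a fitted effect of over 40% in size.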 In outline:
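Human hepatoma HepG2 cells expressing hCAR and a CYP2B6 promoter (2.2 kb) luciferase construct; compound titration (15 points) with 50 nM CITCO final, 24 h at 37 C/5% CO2; luminescence via ONE-Glo after 30 min at room temperature.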

Chain of Thyrotropin receptor (Homo sapiens) (P16473 whole entry, looked up): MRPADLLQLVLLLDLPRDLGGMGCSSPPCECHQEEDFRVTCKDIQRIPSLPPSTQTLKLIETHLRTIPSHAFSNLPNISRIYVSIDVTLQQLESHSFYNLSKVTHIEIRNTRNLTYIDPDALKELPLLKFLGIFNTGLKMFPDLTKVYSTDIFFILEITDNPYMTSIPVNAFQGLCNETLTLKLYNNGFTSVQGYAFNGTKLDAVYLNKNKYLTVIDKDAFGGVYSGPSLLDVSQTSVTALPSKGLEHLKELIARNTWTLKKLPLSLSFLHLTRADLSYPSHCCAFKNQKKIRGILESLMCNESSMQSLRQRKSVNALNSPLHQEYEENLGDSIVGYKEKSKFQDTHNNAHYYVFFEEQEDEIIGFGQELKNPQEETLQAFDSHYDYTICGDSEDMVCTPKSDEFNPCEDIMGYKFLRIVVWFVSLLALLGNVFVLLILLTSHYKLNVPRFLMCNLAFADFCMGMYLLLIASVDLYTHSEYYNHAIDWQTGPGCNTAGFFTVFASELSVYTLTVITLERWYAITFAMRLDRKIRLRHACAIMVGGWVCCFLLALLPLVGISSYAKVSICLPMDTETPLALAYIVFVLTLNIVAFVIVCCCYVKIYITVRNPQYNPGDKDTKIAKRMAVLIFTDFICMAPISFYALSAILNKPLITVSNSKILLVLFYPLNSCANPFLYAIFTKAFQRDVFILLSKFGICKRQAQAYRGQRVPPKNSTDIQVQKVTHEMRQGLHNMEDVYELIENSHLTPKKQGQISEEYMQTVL

Take `O=Cc1cc(O)ccc1Br`: the Potency entry in experiment [1], in [3], in experiment [4] and in [5] was “inactive” in each case. Besides, the Potency in experiment [2] is 57.2 µM (active).
Turning to `CN(C)CCCOC1(Cc2ccccc2)CCCCCC1`, the Potency result in experiment [1], in experiment [2], in [3], in experiment [4], in experiment [5] and in experiment [6] was “inactive” each time.
Consider `CC(C)(C)c1ccc(C(=O)O)cc1`, for which the Potency result in [1], in experiment [3], in experiment [4], in experiment [5] and in experiment [6] was “inactive” throughout. The Potency in experiment [2] is 35.6 µM (active).
Regarding `CCCCCCCC/C=C\CCCCCCCCOCCO`, the Potency is 35.5 µM (active) in experiment [1], 25.1 µM (active) in experiment [3], 31.6 µM (active) in experiment [4] and 63.1 µM (active) in experiment [5]. Besides, the Potency entry in experiment [2] and in experiment [7] was “inactive” in each case.
Consider `C=CC(=O)OCC(CO)(COC(=O)C=C)COC(=O)C=C`, for which the Potency was 6.88 µM (active) and 13.7 µM (active) in [1]; 13.7 µM (active) and 54.5 µM (active) in experiment [3]; 9.72 µM (active) and 24.3 µM (active) in experiment [4]; 6.13 µM (active) and 12.2 µM (active) in experiment [5]; 13.7 µM (active) and 24.3 µM (active) in experiment [8]; 6.13 µM (active) and 9.69 µM (active) in experiment [6]. Also, the Potency entry in experiment [2] and in experiment [9] was “inactive” in each case.
In the case of `Nc1ccc(N)c2ccccc12`, the Potency in [1] is 30.6 µM (active); in [3] it was 30.6 µM (active); in experiment [4], 30.6 µM (active); in experiment [5] it was 54.4 µM (active). Besides, the Potency result in [2], in experiment [7], in [9] and in experiment [6] was “inactive” each time.
As to `CCCCCCC[N+](CC)(CC)CCCCc1ccc(Cl)cc1`, the Potency in [1] was 23.7 µM (active). Also, the Potency result in [2], in experiment [3], in experiment [4], in experiment [10], in experiment [5] and in [6] was “inactive” each time.
Turning to `CCCCN1CCCC[C@H]1C(=O)Nc1c(C)cccc1C`, the Potency entry in experiment [1], in [2], in [3], in experiment [4], in experiment [5] and in [6] was “inactive” throughout.
For the molecule `CCCCCCCCCCC=O`, the Potency result in experiment [1], in experiment [2], in experiment [3], in [4], in [5] and in [8] was “inactive” each time. Moreover, the Potency result in experiment [9] and in experiment [6] was “inactive” throughout.
`CCN(C(=O)c1cc(C)cc(OC[C@H](C)Nc2ccncc2)c1)C(C)C`: the Potency entry in experiment [1], in experiment [2], in [3], in [4], in experiment [10] and in experiment [5] was “inactive” each time. The Potency entry in [6] is “inactive”.
Turning to `CCCCCOC(=O)CCCC`, the Potency entry in [1], in experiment [2], in experiment [3], in experiment [4], in [5] and in experiment [6] was “inactive” each time.
For `C[C@]12CCC(=O)C=C1CC[C@@H]1[C@@H]2[C@@H](O)C[C@@]2(C)[C@H]1CC[C@]2(O)C(=O)COC(=O)CCC(=O)O`, the Potency result in [1], in experiment [2], in experiment [3], in [4], in experiment [5] and in experiment [6] was “inactive” each time.
For the molecule `CC(C)OC(=O)c1cc2c(OCC(O)CNC(C)(C)C)cccc2[nH]1` (configuration not stated), the Potency entry in experiment [1], in experiment [2], in [3], in experiment [4] and in experiment [5] was “inactive” each time.
For the molecule `O=C(OCC(COC(=O)c1ccccc1)(COC(=O)c1ccccc1)COC(=O)c1ccccc1)c1ccccc1`, the Potency result in [1], in [2], in [3], in experiment [4], in experiment [5] and in experiment [8] was “inactive” each time. The Potency entry in experiment [9] and in experiment [6] was “inactive” in each case.
On to `CCCCC(CC)CN=C(N)NC(N)=NCCCCCCN=C(N)NC(N)=NCC(CC)CCCC` (configuration not stated), for which the Potency was 11.9 µM (active) in [1]; 26.6 µM (active) in experiment [3]; 23.7 µM (active) in experiment [4]; 16.8 µM (active) in [5]; 23.7 µM (active) in experiment [8]. Also, the Potency entry in experiment [2] and in [9] was “inactive” in each case.
On to `Oc1cc2ccccc2c2ccccc12`, for which the Potency in experiment [1] is 8.63 µM (active); in experiment [2], 79.6 µM (active); in [3], 17.2 µM (active); in experiment [4] it was 13.7 µM (active); in [5], 7.7 µM (active).
For the molecule `CC(C)C(C)(C)C(C)(C)C(C)(C)S`, the Potency entry in experiment [1], in experiment [2], in experiment [3], in experiment [4], in experiment [5] and in experiment [6] was “inactive” in each case.
For `CCCCC(CC)COC(=O)c1ccccc1C(=O)O` (configuration not stated), the Potency result in experiment [1], in experiment [2], in [3], in experiment [4], in experiment [7] and in experiment [5] was “inactive” each time. Besides, the Potency entry in experiment [9] is “inactive”.
